# HT1080-NT tox: qHTS for induction of synthetic lethality in tumor cells producing 2HG: qHTS for the HT-1080-NT fibrosarcoma cell line | AID 686970, 2013 | 1.6% of 360,000 active | HT-1080-NT fibrosarcoma viability, CellTiter-Glo ATP luminescence, 48 h | Potency, µM (highest dose often 46.1 µM), inactives show at the top dose activity, negative = less viability, hits mostly cytotoxic;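 note: NT is the 2HG producing partner of a matched IDH1 knockdown line; 0% = DMSO-treated cells and -100% = media-only wells without cells; nearly all actives have a fitted effect of over 55% in size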
#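 HT-1080-NT fibrosarcoma cells (2HG-overproducing), 750 cells/well in RPMI with 5% FBS, dosed after 2 h and incubated 48 h at 37C. CellTiter-Glo luminescence normalized to DMSO and no-cell wells; concentration-response curves fitted and classed.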
# HepG2 tox: qHTS for Inhibitors of TGF-b: Cytotox Counterscreen; HepG2 CAGA-GFP viability, ATP luminescence, 18 h; Potency, µM (highest dose often 46.1 µM), for inactives: at the top dose activity change, negative = cytotoxicity, actives largely listed as cytotoxic; 0.76% of 410,000 active; AID 588856, 2011
#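 HepG2 CAGA-GFP cells (1000/well, DMEM with 1% FBS) received compound, then TGF-beta at 500 pg/mL final, and were incubated 18 hours at 37 degrees C. Viability was read by CellTiter-Glo luminescence. Media-only wells were set as complete cell-killing and DMSO as no toxicity.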
# TGFb SMAD3 inh: qHTS for Inhibitors of TGF-b; HepG2 CAGA-GFP TGF-b/SMAD3 reporter, GFP fluorescence, 18 h; TGF-beta stimulated, 500 pg/mL final; 1.2% of 410,000 active; Potency, µM (series often up to 46.1 µM), without a hit: top-dose activity, negative = inhibition, actives largely listed as inhibitors; note: % is set by controls: 0 for no effect and ±100 for the full control effect; nearly all actives have a fitted effect of over 65% in size
#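 Per well, imaged GFP fluorescence of HEPG2 CAGA-GFP cells gives the signal; cells get compound, then TGF-beta (500 pg/mL final), 18 h at 37 degrees C; %Activity versus -TGF-beta and +DMSO controls.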
# HT1080 IDH1KD tx: qHTS for induction of synthetic lethality in tumor cells producing 2HG: qHTS for the HT-1080-IDH1KD cell line. HT-1080 IDH1 knockdown viability, ATP luminescence, 48 h. Potency, µM (highest dose often 46.1 µM), for inactives: top-dose activity, negative = toxicity, actives largely listed as cytotoxic. 2% of 360,000 active;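 note: 0% = DMSO wells and -100% = cell-free medium wells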
#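 Viability of IDH1-knockdown HT-1080 fibrosarcoma cells was assessed by CellTiter-Glo after 48 h at 37 °C with titrated compound; concentration-effect curves were classified by fit quality and response size.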
# DT40 TDP1 CPT: qHTS for Inhibitors of human tyrosyl-DNA phosphodiesterase 1 (TDP1): qHTS in cells in presence of CPT; Potency, µM (highest dose often 46.2 µM), for the others: at the top dose activity change, negative = growth inhibition, actives largely listed as inhibitors; AID 686979, 2013; 12% of 420,000 active; chicken DT40 Tdp1-/-;hTDP1 cells + 20 nM CPT, ATP luminescence, 48 h; note: % is set by controls: 0 for no effect and ±100 for the full control effect; nearly all actives have a fitted effect of over 55% in size
#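 Chicken DT40 Tdp1-/- cells stably complemented with human TDP1 were seeded at 400 cells/well in medium containing 20 nM camptothecin, exposed to pin-transferred compounds, and grown at 37 °C for at least 48 hr. Viability was read as ATP luminescence.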
# DT40 TDP1 no CPT: qHTS for Inhibitors of human tyrosyl-DNA phosphodiesterase 1 (TDP1): qHTS in cells in absence of CPT. DT40 Tdp1-/- hTDP1 cells, no CPT, ATP luminescence, 48 h. AID 686978, 2013. Potency, µM (series often up to 46.2 µM), without a hit: top-dose activity change, negative = growth inhibition, actives largely listed as inhibitors. 15% of 420,000 active; note: % is set by controls: 0 for no effect and ±100 for the full control effect; nearly all actives have a fitted effect of over 55% in size
#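 Cells were dispensed at 400 per well, compounds added by pin tool, plates incubated ≥48 hr at 37 °C, then CellTiter-Glo added for 30 min at room temperature before luminescence reading. Line: DT40 Tdp1-/- complemented with hTDP1; camptothecin omitted.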
# Active calls of the source: *; ? = inconclusive; / = no result shown; [ ] = remark or other dose. An excerpt weighted towards active compounds, which were near 17% of everything screened. Calls come from the whole dose curve; as a rule, active = well fitted curve in the direction sought with a large enough effect; inconclusive = small, poorly fitted or top-dose-only effect, or another doubt; inactive = no such curve, though single readings can be large; an effect the other way counts as inactive or inconclusive. Potency is the fitted concentration of half-maximal effect.
SMILES,HT1080-NT tox,HepG2 tox,TGFb SMAD3 inh,HT1080 IDH1KD tx,DT40 TDP1 CPT,DT40 TDP1 no CPT
CCN(Cc1ccccc1)C(=O)C1CCC(CNS(=O)(=O)c2ccc3c(c2)CCCC(=O)N3)CC1 (stereo not drawn),/,-27%,?,/,?,16µM*
Clc1ccccc1OCCNc1nc(NCC2CC2)nc2ccsc12,?,-33%,?,18µM*,16µM*,8.2µM*
COc1ccc2c(c1)NC(c1ccc(Cl)cc1)=NC(c1cccs1)=N2,/,-10%,2%,/,29µM*,-76%
COc1ccc(NC(=O)N2CCN(S(C)(=O)=O)CC2)cc1,15%,-29%,-29%,2%,23µM*,?
C(=C\c1nc2ccccc2o1)/c1ccc2c(c1)OCO2,/,2%,-2%,/,?,?
S=C1SC2(CCCCCC2)NC2=C1CCCCC2,0%,-34%,-23%,2%,?,13µM*
Cc1ccc(N2C(=S)N=C(Nc3ccccc3C)C23CCOC(C)(C)C3)cc1 (stereo not drawn),-23%,-41%,?,-28%,?,?
NC(=O)CCC(NC(=O)OCc1ccccc1)C(=O)OCC(=O)c1ccccc1 (stereo not drawn),1%,-25%,-17%,9%,-22%,-19%
COc1cc(CNCCc2ccccc2)cc(Cl)c1OCc1ccccc1,13µM*,-149%,?,?,?,?
CCOc1ccccc1C(=O)Nc1ccc(-n2nncc2-c2ccccc2)cc1,/,-6%,39%,/,?,23µM*
COc1ccc(/C(N)=N/O)cc1O,-1%,-3%,-26%,0%,-7%,-14%
CCCOc1ccc(C(=O)Nc2ccc(CN3CCOCC3)cc2)cc1,-10%,-16%,-13%,-5%,?,?
COc1ccc(S(=O)(=O)Nc2cccc3cccnc23)cc1,/,-33%,7.1µM*,/,/,/
COc1cc(NC(=O)C2CC(c3cccc(OC)c3OC)=NO2)cc(OC)c1OC (stereo not drawn),?,-18%,12%,?,14µM*,16µM*
COc1cc(C)c(NC(=O)COc2ccc3c(c2)CCC3)cc1OC,0%,-9%,-22%,2%,23µM*,?
COc1cc(C(c2c(C)[nH][nH]c2=O)c2c(C)[nH][nH]c2=O)ccc1OC(=O)c1cccc(C)c1,/,15%,8%,/,?,?
Cc1[nH]c2ccccc2c1/C=C/c1c[nH]c2ccccc12,/,-25%,?,/,?,11µM*
Cc1cccc(OCC(O)Cn2c(=N)n(Cc3ccccc3)c3ccccc32)c1 (stereo not drawn),-1%,-71%,?,-18%,?,21µM*
C[C@@H]1CC=C[C@H]2[C@H]1C(=O)N(Cc1ccccc1)[C@H]2c1ccc(-c2ccc(N(C)C)cc2)cc1F,?,-17%,?,?,21µM*,12µM*
CCCNC(=O)C1(C)CCCN(Cc2cc(-c3ccccc3)n(C)n2)C1 (stereo not drawn),17%,-16%,8%,7%,16µM*,?
CCOc1ccc(NC(=O)c2ccco2)cc1,7%,-27%,11%,6%,-23%,-27%
COc1cnc(-c2ccccn2)nc1Oc1cccc(Cl)c1,-2%,-17%,-20%,2%,18µM*,8.2µM*
Cc1ccnc2nc(C(=O)OCC(=O)Nc3ccc([N+](=O)[O-])cc3Br)nn12,-5%,21%,2%,6%,-9%,13%
CCN(C[C@H]1N[C@@](Cc2ccccc2)(C(=O)OC)[C@H]2C(=O)N(C)C(=O)[C@@H]12)C(=O)COC,2%,-5%,-12%,-1%,-14%,12%
Cn1c(SCCN2CCOCC2)nc2sc3c(c2c1=O)CCCC3,8%,2%,-2%,1%,4%,-25%
SMILES,HT1080-NT tox,HepG2 tox,TGFb SMAD3 inh,HT1080 IDH1KD tx,DT40 TDP1 CPT,DT40 TDP1 no CPT
Nc1nn(-c2ccccc2)c(N)c1N=Nc1ccc2c(c1)OCO2,18µM*,0%,-14%,6.5µM*,3.7µM*,4.1µM*
CCOC(=O)C1CCN(S(=O)(=O)c2ccc3c(c2)NC(=O)C(C)S3)CC1 (stereo not drawn),-6%,0%,-5%,-7%,?,?
CCCCCCCNC(=O)C1(CC2CC(c3ccc(Cl)cc3)=NO2)CCN(C(=O)C2CCCC2)CC1 (stereo not drawn),0%,-5%,13%,5%,?,?
CCOc1ccc(NC(=O)CN2C(=O)C(c3ccccc3)=NC23CCC(C)CC3)cc1 (stereo not drawn),/,-21%,?,/,16µM*,16µM*
Cc1ccc(C(=O)N2CCNC(=O)C2CC(=O)Nc2ccccc2)cc1 (stereo not drawn),24%,-4%,7%,17%,-6%,15%
CN(C)c1ccc(-c2ccnc3c2CC(C)(C(=O)Nc2cccc(C(F)(F)F)c2)O3)cc1 (stereo not drawn),0%,-23%,?,8%,-60%,?
C#CCN1C=C(C(=O)OCC)C(C)N(Cc2ccccc2I)S1(=O)=O (stereo not drawn),?,-8%,?,21µM*,13µM*,8.2µM*
CC(=O)NCC(=O)N1CCCC(C(=O)c2ccc(-c3ccccc3)c(F)c2)C1 (stereo not drawn),?,-12%,-19%,21%,5%,-22%
Cc1ccc(C)c(S(=O)(=O)N2CCCC2CNC(=O)C(=O)Nc2ccccc2)c1 (stereo not drawn),-7%,-5%,-9%,-5%,-28%,?
COCC(=O)Nc1cccc(-c2ccc3nncn3n2)c1,-3%,16%,18%,1%,-14%,17%
CCCCCOc1ccc(NC(=O)C(=O)NCCCn2ccnc2)cc1,-7%,-20%,-9%,-15%,?,18µM*
CCOc1cc(C(C(=O)NCC2CCCO2)N(C(=O)Cn2nnc3ccccc32)c2ccccc2OC)ccc1O (stereo not drawn),-26%,-2%,-2%,-3%,6%,-1%
Cc1cc(C)nc(NC(=NCCc2c[nH]c3ccccc23)NC(=O)Nc2cccc([N+](=O)[O-])c2)n1,-3%,-4%,-1%,-6%,13µM*,7.3µM*

# Assay outcomes as filed in PubChem.
